Measured values as given in PubChem BioAssay (Tox21).
Records with an inconclusive call do not appear. Calls of active or inactive are those of the source. Unless noted, calls follow the shape of the dose curve; as a rule, active = well fitted curve in the direction sought with a large enough effect in the repeat runs; inconclusive = weak or mixed curves; inactive = no such curve, though single readings can be large; an effect the other way counts as inactive or inconclusive.

What was measured:
[1] = qHTS assay to identify small molecule antagonists of the estrogen related receptor (ERR) signaling pathway from Tox21 library - cell viability counter screen (AID 1224834); also: nearly all actives have a fitted effect of over 30% in size
Procedure, shortened: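 CellTiter-Fluor fluorescence, read after 30 min at 37 C, measures viability of ERR cells. Cells plated at 2,000/well and incubated 6 h before pin-tool compound addition, then exposed 17.5 hours at 37 C.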

[2] = molecular target: Luciferin 4-monooxygenase (Photinus pyralis) (UniProt P08659); assay: qHTS assay to identify small molecule inhibitors of firefly luciferase (AID 1224835); also: series mostly up to about 120 µM; nearly all actives have a fitted effect of over 25% in size
Procedure, shortened: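 Quantitative HTS format; KM concentrations of both substrates. Purified P. pyralis FLuc activity quantified from luminescence images.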

[3] = qHTS assay to identify small molecule agonists of the constitutive androstane receptor (CAR) signaling pathway - cell viability counter screen (AID 1224836); also: series mostly up to about 92 µM; nearly all actives have a fitted effect of over 45% in size
Procedure, shortened: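 23 h treatment, 37 C, 5% CO2. Cell line: HepG2 stably expressing hCAR with a CYP2B6-2.2kb construct. Co-treatment: PK11195, 0.75 uM final. Read-out: CellTiter-Fluor fluorescence intensity.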

[4] = qHTS assay to identify small molecule antagonists of the constitutive androstane receptor (CAR) signaling pathway - cell viability counter screen (AID 1224837); also: series mostly up to about 92 µM; nearly all actives have a fitted effect of over 45% in size
Procedure, shortened: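 Cytotoxicity counter-screen: CellTiter-Fluor fluorescence after 23 h compound exposure (15-point qHTS) in double-stable HepG2-CYP2B6-hCAR cells, with 50 nM CITCO added.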

[5] = molecular target: Nuclear receptor subfamily 1 group I member 3 (Homo sapiens) (UniProt Q14994); assay: qHTS assay to identify small molecule antagonists of the constitutive androstane receptor (CAR) signaling pathway (AID 1224838);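 also: HepG2 cells stably expressing hCAR with CYP2B6 luciferase reporter stimulated by CITCO; nearly all actives have a fitted effect of over 40% in size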
Procedure, shortened: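 Antagonism measured as luciferase signal (ONE-Glo, 30 min, room temperature) in CAR-stimulated cells: HepG2-CYP2B6-hCAR double-stable line exposed 24 hr at 37 C to compound in a 15-point series plus 50 nM CITCO.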

[6] = molecular target: Nuclear receptor subfamily 1 group I member 3 (Homo sapiens) (UniProt Q14994); assay: qHTS assay to identify small molecule agonists of the constitutive androstane receptor (CAR) signaling pathway (AID 1224839); also: nearly all actives have a fitted effect of over 15% in size; also: potency is read from the fitted curve at half-maximal effect;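 as to activation: HepG2 cells stably carrying human CAR and a CYP2B6 luciferase reporter; series mostly up to about 92 µM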
Procedure, shortened: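 Compounds tested at 15 concentrations on HepG2 cells stably harbouring hCAR and CYP2B6-2.2kb reporter constructs, co-treated with PK11195 (0.75 uM final), 24 h at 37 C; luminescent reporter signal quantified.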

[7] = qHTS assay to identify small molecule antagonists of the estrogen related receptor signaling pathway with the pleiotropic PPARgamma coactivator (PGC) from Tox21 10K library - cell viability counter screen (AID 1224840; active = well fitted cell-killing curve with a large enough effect in the repeat runs, not every such curve was filed as active; also: nearly all actives have a fitted effect of over 40% in size)
Procedure, shortened: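 Counter-screen for cytotoxicity: after 17.5 h compound exposure at 37 C, CellTiter-Fluor reagent added to PGC/ERR cells for 30 min and fluorescence read. Cells were seeded at 2,000 per well 6 h before dosing.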

[8] = molecular target: Thyrotropin receptor (Homo sapiens) (UniProt P16473); assay: qHTS assay to identify small molecule agonists of the thyroid stimulating hormone receptor (TSHR) signaling pathway (AID 1224843; calls by dose curve; also: nearly all actives have a fitted effect of over 45% in size)
Procedure, shortened: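 Compounds are titrated over 15 concentrations, in triplicate, onto TSHR-HEK293 cells seeded at 800/well. Plates sit 30 min at room temperature before cAMP-d2 and anti-cAMP cryptate are added; signal is read after a further hour.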

[9] = qHTS assay to identify small molecule agonists of the estrogen related receptor signaling pathway with the pleiotropic PPARgamma coactivator (PGC) from Tox21 10K library (AID 1224842); also: nearly all actives have a fitted effect of over 15% in size
Procedure, shortened: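 PGC/ERR reporter cells (NTP line) were seeded 2,000 per well, rested 6 h at 37 C/5% CO2, then pin-dosed with compounds in DMSO for 18 h at 37 C; luciferase read by One-Glo luminescence after 30 min at room temperature.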

[10] = qHTS assay to identify small molecule antagonists of the estrogen related receptor signaling pathway with the pleiotropic PPARgamma coactivator (PGC) from Tox21 10K library (AID 1224841; call rule not given here; also: actives are mostly falling curves and most rising ones were filed inactive; nearly all actives have a fitted effect of over 50% in size; also: potency is read from the fitted curve at half-maximal effect; as to activity, negative = inhibition: series mostly up to about 92 µM)
Procedure, shortened: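 Luminescence (One-Glo, 30 min at room temperature) after 18 h compound treatment at 37 C of PGC/ERR reporter cells plated at 2,000 cells/well and settled 6 h beforehand.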
% is scaled to controls: 0 for no effect and ±100 for the full control effect.

Chain of Thyrotropin receptor (Homo sapiens) (P16473 whole entry, looked up): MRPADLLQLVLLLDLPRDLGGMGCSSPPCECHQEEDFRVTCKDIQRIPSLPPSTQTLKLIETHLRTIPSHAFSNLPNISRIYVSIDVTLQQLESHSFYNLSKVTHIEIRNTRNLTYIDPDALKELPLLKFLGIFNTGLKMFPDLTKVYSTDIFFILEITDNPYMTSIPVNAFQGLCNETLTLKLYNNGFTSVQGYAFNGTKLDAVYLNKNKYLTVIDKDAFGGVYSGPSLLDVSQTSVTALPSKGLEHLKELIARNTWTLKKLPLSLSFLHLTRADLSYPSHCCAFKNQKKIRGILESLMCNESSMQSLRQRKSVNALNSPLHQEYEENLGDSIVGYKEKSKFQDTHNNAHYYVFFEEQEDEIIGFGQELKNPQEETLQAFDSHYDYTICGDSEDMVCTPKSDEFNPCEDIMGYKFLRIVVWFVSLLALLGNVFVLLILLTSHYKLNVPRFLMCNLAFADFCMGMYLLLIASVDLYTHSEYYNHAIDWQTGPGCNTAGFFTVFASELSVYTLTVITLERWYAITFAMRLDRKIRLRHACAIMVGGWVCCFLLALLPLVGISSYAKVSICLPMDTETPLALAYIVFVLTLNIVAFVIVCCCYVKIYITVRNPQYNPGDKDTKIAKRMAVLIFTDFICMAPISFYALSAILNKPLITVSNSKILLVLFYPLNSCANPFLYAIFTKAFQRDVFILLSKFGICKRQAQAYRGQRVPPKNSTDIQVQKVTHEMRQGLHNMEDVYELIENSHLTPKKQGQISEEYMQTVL
Chain of Luciferin 4-monooxygenase (Photinus pyralis) (P08659 whole entry, looked up): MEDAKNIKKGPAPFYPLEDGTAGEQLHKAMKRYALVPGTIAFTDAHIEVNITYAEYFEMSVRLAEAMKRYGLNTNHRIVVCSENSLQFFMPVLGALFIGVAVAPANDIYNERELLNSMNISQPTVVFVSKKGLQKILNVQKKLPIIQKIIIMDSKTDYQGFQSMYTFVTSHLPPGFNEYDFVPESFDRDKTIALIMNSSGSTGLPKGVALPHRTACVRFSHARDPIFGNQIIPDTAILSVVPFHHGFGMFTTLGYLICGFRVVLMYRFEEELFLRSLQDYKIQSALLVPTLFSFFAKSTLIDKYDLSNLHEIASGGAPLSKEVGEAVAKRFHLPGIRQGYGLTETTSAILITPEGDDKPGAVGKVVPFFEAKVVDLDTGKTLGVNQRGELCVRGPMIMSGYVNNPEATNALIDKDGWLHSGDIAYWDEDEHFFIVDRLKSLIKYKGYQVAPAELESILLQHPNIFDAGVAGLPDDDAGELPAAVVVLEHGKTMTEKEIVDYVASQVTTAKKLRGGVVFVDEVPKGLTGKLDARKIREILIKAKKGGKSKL
Chain of Nuclear receptor subfamily 1 group I member 3 (Homo sapiens) (Q14994 whole entry, looked up): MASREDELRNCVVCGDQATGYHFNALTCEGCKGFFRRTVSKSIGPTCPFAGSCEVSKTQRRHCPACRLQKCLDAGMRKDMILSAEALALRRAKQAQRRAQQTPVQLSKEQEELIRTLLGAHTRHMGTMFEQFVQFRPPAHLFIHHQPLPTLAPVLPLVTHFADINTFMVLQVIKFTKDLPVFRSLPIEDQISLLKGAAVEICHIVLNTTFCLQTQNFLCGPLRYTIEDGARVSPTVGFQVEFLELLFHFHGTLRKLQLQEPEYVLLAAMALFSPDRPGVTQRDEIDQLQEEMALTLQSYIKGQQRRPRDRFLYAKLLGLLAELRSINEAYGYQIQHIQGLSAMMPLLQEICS

CCN(CC#N)c1cccc(C)c1
inactive: Potency [1] | Potency [2] | outcome [3] | outcome [4] | Potency [5] | Potency [6] | outcome [7]

CC(C)C(=O)OC(=O)C(C)C
inactive: Potency [1] | Potency [2] | outcome [3] | outcome [4] | Potency [5] | Potency [6] | outcome [7] | Potency [8]

OCCCCCO
inactive: Potency [1] | Potency [2] | outcome [3] | outcome [4] | Potency [5] | Potency [6] | outcome [7] | Potency [9] | Potency [8]

COCCOCC(OC)OC
inactive: Potency [1] | Potency [2] | outcome [3] | outcome [4] | Potency [5] | Potency [6] | outcome [7] | Potency [9] | Potency [8]

Cc1cccc(C)c1NC(=O)CC12CCCN1CCC2
inactive: Potency [1] | Potency [2] | outcome [3] | outcome [4] | Potency [5] | Potency [6] | outcome [7] | Potency [9] | Potency [8]

CCCC(C)C(=O)OCC (stereo not given)
inactive: Potency [1] | Potency [2] | outcome [3] | outcome [4] | Potency [5] | Potency [6] | outcome [7] | Potency [9] | Potency [8]

CC1(C)OC[C@@H](COC(=O)CCc2ccc(OC[C@@H](O)CNCCNC(=O)N3CCOCC3)cc2)O1
inactive: Potency [1] | Potency [2] | outcome [3] | outcome [4] | Potency [5] | Potency [6] | outcome [7] | Potency [9] | Potency [8]

COc1cc(-c2ccc(=O)[nH]n2)ccc1OC(F)F
inactive: Potency [1] | Potency [2] | outcome [3] | outcome [4] | Potency [5] | Potency [6] | outcome [7]

CCCCCCC#CC(=O)OC
inactive: Potency [1] | Potency [2] | outcome [3] | outcome [4] | Potency [5] | Potency [6] | outcome [7] | Potency [9]

C=C(C)C(=O)OCC1CCCO1 (stereo not given)
inactive: Potency [1] | Potency [2] | outcome [3] | outcome [4] | Potency [5] | Potency [6] | outcome [7]

CN(C)C(=O)Oc1ccc[n+](C)c1
inactive: Potency [1] | Potency [2] | outcome [3] | outcome [4] | Potency [5] | Potency [6] | outcome [7] | Potency [9] | Potency [8]

C[C@H]1C[C@H]2[C@@H]3CCC4=CC(=O)C=C[C@]4(C)[C@H]3C(=O)C[C@]2(C)[C@@]1(O)C(=O)CO
inactive: Potency [1] | Potency [2] | outcome [3] | outcome [4] | Potency [5] | Potency [6] | outcome [7] | Potency [9] | Potency [8]

C=COCC1CCC(COC=C)CC1 (stereo not given)
inactive: Potency [1] | Potency [2] | outcome [3] | outcome [4] | Potency [5] | Potency [6] | outcome [7] | Potency [9] | Potency [8]

Cc1cc(C)c(N=Nc2c(O)c(S(=O)(=O)O)cc3cc(S(=O)(=O)O)ccc23)cc1C
active: Potency [10] 0.959 µM
inactive: viability change, negative = cytotoxic [1] -4.92% [at 8.39 µM] | activity change, negative = inhibition [2] -6.78% [at 10.5 µM] | viability change, negative = cytotoxic [3] -15.6% [at 8.39 µM] | activity change, negative = cytotoxicity [4] 0.232% [at 8.39 µM] | activity, negative = inhibition [5] -3.25% [at 8.39 µM] | activation [6] 7.37% [at 8.39 µM] | viability change, negative = cytotoxic [7] -4.24% [at 8.39 µM] | activation [9] -8.18% [at 8.39 µM]

CCOC(=O)COC(=O)c1ccccc1C(=O)OCC
inactive: Potency [1] | Potency [2] | outcome [3] | outcome [4] | Potency [5] | Potency [6] | outcome [7] | Potency [9] | Potency [8]

CCCCOCCOC(=O)COc1cc(Cl)c(Cl)cc1Cl
inactive: Potency [1] | Potency [2] | outcome [3] | outcome [4] | Potency [5] | Potency [6] | outcome [7] | Potency [8]

Cc1nc(C2CCCCC2)c(-c2ccc(S(N)(=O)=O)c(F)c2)o1
inactive: Potency [1] | Potency [2] | outcome [3] | outcome [4] | Potency [5] | Potency [6] | outcome [7] | Potency [9] | Potency [8]

CCCCOCCOC(=O)CCCCCCCCC(=O)OCCOCCCC
inactive: Potency [1] | Potency [2] | outcome [3] | outcome [4] | Potency [5] | Potency [6] | outcome [7] | Potency [9] | Potency [8]

O=C(O)CCSCCC(=O)O
inactive: Potency [1] | Potency [2] | outcome [3] | outcome [4] | Potency [5] | Potency [6] | outcome [7] | Potency [8]

CCOC(=O)CCC(=O)OCC
inactive: Potency [1] | Potency [2] | outcome [3] | outcome [4] | Potency [5] | Potency [6] | outcome [7] | Potency [9] | Potency [8]

CCCCCCCCN1CCCC1=O
inactive: Potency [1] | Potency [2] | outcome [3] | outcome [4] | Potency [5] | outcome [7] | Potency [9]
active: Potency [6] 30.6 µM

OCCc1ccccn1
inactive: Potency [1] | Potency [2] | outcome [3] | outcome [4] | Potency [5] | Potency [6] | outcome [7]

CCOC(=O)OC(C)OC1=C(C(=O)Nc2ccccn2)N(C)S(=O)(=O)c2ccccc21 (stereo not given)
inactive: Potency [1] | Potency [2] | outcome [3] | outcome [4] | Potency [5] | Potency [6] | outcome [7] | Potency [10] | Potency [9] | Potency [8]

CO/N=C(\C(=O)N[C@@H]1C(=O)N2C(C(=O)O)=C(CSc3nc(=O)c(O)nn3C)CS[C@H]12)c1csc(N)n1
inactive: Potency [1] | Potency [2] | outcome [3] | outcome [4] | Potency [5] | Potency [6] | outcome [7] | Potency [10] | Potency [9] | Potency [8]

CC(C)(C)c1ccc(-c2ccc(C(C)(C)C)cc2)cc1
inactive: Potency [1] | Potency [2] | outcome [3] | outcome [4] | Potency [5] | Potency [6] | outcome [7] | Potency [10] | Potency [9] | Potency [8]
